# PubChem BioAssay AID504329 (Southern Research Specialized Biocontainment Screening …, 2011)
# In all, about 340,000 compounds went through this assay and about 1,000 (0.29%) were called active. Not all results are given here. Potency and affinity values are given separately. Values without a mark were called inactive. Rule as the data show it: inconclusive = inhibition above about 27% without an active follow-up result; inactive = below that.
# Assay: NS1A inhibition, H1N1 influenza, cell based functional assay (AID 504329)
# Settings: percent inhibition, at 12.5 µM, hits give high values
row,Structure (SMILES),inhibition
1,O=C(/C=N/O)NCc1ccncc1,-2.91%
2,O=C(CC(NS(=O)(=O)c1ccc(Cl)cc1)c1ccco1)NCc1ccco1 (centres undefined),-0.25%
3,Cc1ccccc1NC(=S)N(Cc1cccnc1)Cc1ccco1,17%
4,Cc1cc(C(=O)NCCCOC(C)C)c2ccccc2n1,5.34%
5,COc1ccc(-c2csc(NC(=O)CCCc3nc4ccccc4c(=O)[nH]3)n2)cc1OC,0.34%
6,N#Cc1ccc(CSc2nnc3[nH]c(=O)cc(N)n23)cc1,-7.19%
7,O=C(COc1ncnc2ccccc12)NC1CCCCC1,9.63%
8,COc1ccc(CC(=O)NC(C)c2nnc(SCC(=O)Nc3cc(C)ccc3OC)n2C)cc1 (centres undefined),-9.49%
9,O=C(N/N=C/c1ccccn1)c1ccc(N/N=C/c2ccccn2)cc1,1.09%
10,Cc1cccc(/C=N/Nc2nncc3ccccc23)c1,3.05%
11,C(=N\Nc1nc2ccccc2[nH]1)/c1ccccn1,17.1%
12,C(=N\Nc1nncc2ccccc12)/c1ccccc1,-20.6%
13,O=c1cnnc(N/N=C/c2ccccn2)[nH]1,20.5%
14,Cc1csc(N/N=C/c2ccccn2)n1,7.11%
15,C=CCn1c(SCC(=O)NCc2ccc3c(c2)OCO3)nnc1C1COc2ccccc2O1 (centres undefined),-2.53%
16,CCC(C)[C@H](NC(=O)N1CCn2c1nc1ccccc12)C(=O)NCCc1ccccc1 (some centres undefined),4.3%
17,COc1cccc(-c2ccc(NC(=O)C3CCCN(CCCn4nc(C)cc4C)C3)cc2)c1 (centres undefined),3.69%
18,N#Cc1c(C(F)(F)F)cc(-c2ccccc2)n(N)c1=O,-8.39%
19,O=C(Nc1ccon1)c1ccc(Cl)c(S(=O)(=O)N2CCCCC2)c1,-6.8%
20,S=c1[nH]nc(C2CCCCC2)n1/N=C/c1ccccn1,-8.07%
21,CCc1n[nH]c(=S)n1/N=C/c1ccccn1,-4.28%
22,O=C(CSc1ccc(-c2ccccn2)nn1)NCc1ccccc1,1.11%

row,Structure (SMILES),inhibition
1,Cc1ccc(CNC(=O)CSc2ccc(-c3ccccn3)nn2)cc1,14.6%
2,COc1cccc(CNC(=O)CSc2ccc(-c3cccs3)nn2)c1,5.92%
3,COc1cccc(CNC(=O)CSc2ccc(-c3ccco3)nn2)c1,-0.85%
4,O=C(O)C1CCCCC1C(=O)Nc1ccc(S(=O)(=O)N2CCCCC2)cc1 (centres undefined),4.7%
5,CCCC(C)C1(CC)C(=O)NC(=O)N=C1N (centres undefined),-9.22%
6,O=C(NCc1cccnc1)c1ccccc1NS(=O)(=O)c1ccccc1,-3.37%
7,CCOC(=O)C1CCCN(c2c(N3CCN(c4ccccn4)CC3)c(=O)c2=O)C1 (centres undefined),6.61%
8,CCCCCOc1ccc(C(=O)NCCC(=O)NCCCC(=O)OCC)cc1,-5.18%
9,CC1(C)CC(=O)C2=C(C1)Nc1ccccc1NC2c1ccc(F)c(F)c1 (centres undefined),-6.87%
10,O=C(O)Cc1cn(Cc2ccc(F)cc2)c2ccccc12,5.18%
11,Cc1[nH][nH]c(=O)c1C(c1c(C)[nH][nH]c1=O)c1cn(Cc2ccc(Cl)c(Cl)c2)c2ccccc12,17.4%
12,COc1ccc(CNc2nc3ccccc3n2CCN2CCCCC2)cc1,8.37%
13,CCN(CC)c1ccc(CNc2nc3ccccc3n2CCN2CCOCC2)cc1,5.53%
14,CC(C)C[C@@H](CNCC(=O)[C@H](CC(C)C)NC(=O)c1[nH]cnc1C(=O)N[C@H](CN)CC(C)C)NC(=O)c1nc[nH]c1C(=O)N[C@@H](Cc1ccccc1)C(=O)O,-21.2%
15,COC(=O)c1scc(C)c1NC(=O)c1ccccc1F,-2.27%
16,COc1cccc(OC)c1C(=O)Nc1nnc(-c2ccc(F)cc2)s1,-7.27%
17,CCN(CC)c1ccc(/C=N/N(c2ccccc2)c2ccccc2)c(O)c1,-0.39%
18,CCN(CC)c1ccc2nc3ccccc3[n+](CC)c2c1,25.1%
19,N#Cc1nc(COc2cccc(Cl)c2)oc1N1CCN(c2ccccc2)CC1,-10.8%
20,O=C1C(c2c(O)[nH]c3ccccc23)=Nc2ccccc21,4.56%
21,CC(=O)Nc1c(O)c2ccccc2[nH]c1=O,-0.37%
22,COc1ccc(CCNC(=O)c2ccc(CS(=O)(=O)Cc3cccc(C)c3)o2)cc1OC,1.57%

row,Structure (SMILES),inhibition
1,O=C(CN1C(=O)c2ccccc2C1=O)Nc1cccc(Cl)c1,-5.21%
2,Nc1ccc2nc(-c3cccc(-c4nc5ccc(N)cc5[nH]4)n3)[nH]c2c1,16.6%
3,Nc1ccc2cn[nH]c2c1,0.77%
4,O=C(OCCn1c(=S)sc2ccccc21)c1ccccc1,-0.85%
5,O=C(c1ccccc1)c1ccc(C(=O)N2CCOCC2)cc1,2.77%
6,CC(=O)Nc1ccc(NC(=O)CSc2nnc(-c3cccnc3)o2)cc1,-1.5%
7,O=C(CSc1nnc(-c2cccnc2)o1)Nc1ccccn1,19%
8,CCOC(=O)C1CCCN(c2c(NCCc3ccc(S(N)(=O)=O)cc3)c(=O)c2=O)C1 (centres undefined),-1.2%
9,Cc1ccc2c(CN(C)Cc3ccc(OC(F)F)cc3)cc(=O)oc2c1C,-13.7%
10,CN(Cc1nccs1)C(=O)C1CCC(=O)N(Cc2ccccc2F)C1 (centres undefined),-7.1%
11,COc1cccc(/C=C2\SC(=S)N(CCC(=O)N3CCCCC3)C2=O)c1,-7.67%
12,COc1cccc(/C=C2\SC(=S)N(CCCC(=O)N3CCCCC3)C2=O)c1,13.4%
13,S=c1[nH]cnc2scc(-c3ccccc3)c12,2.25%
14,S=c1[nH]c(-c2ccccc2)cs1,-8.02%
15,CCn1cc(C(=O)NCc2ccc(OC)cc2)c(=O)c2ccc(C)nc21,-3.98%
16,O=C(NCCc1ccccc1)C(=O)NCC1CCCN1S(=O)(=O)c1ccccc1 (centres undefined),-2.99%
17,N#C/C(=C\C1=C(N2CCOCC2)C(=C\c2ccc(Cl)cc2)/CC1)C(=O)Nc1ccccc1F,8.68%
18,N#C/C(=C/C1=C(N2CCOCC2)C(=C/c2ccc(Cl)cc2)/CC1)C(=O)Nc1ccccc1F,-12.3%
19,CCN(CC)c1ccc(/C=C2\CCC(/C=C(/C#N)C(=O)Nc3ccccc3F)=C2N2CCOCC2)cc1,-9.82%
20,CCN(CC)c1ccc(/C=C2\CCC(/C=C(\C#N)C(=O)Nc3ccccc3F)=C2N2CCOCC2)cc1,-0.77%
